Data as given in the supplement of paper PMC10849652.
Targets with a hit are over-represented here; the source holds about 7,900 in all. About 0.6% of all pairs of compound and target were hits. Values without a mark were called inactive.

Sequence of UniProt O15460 (O15460 whole entry, looked up): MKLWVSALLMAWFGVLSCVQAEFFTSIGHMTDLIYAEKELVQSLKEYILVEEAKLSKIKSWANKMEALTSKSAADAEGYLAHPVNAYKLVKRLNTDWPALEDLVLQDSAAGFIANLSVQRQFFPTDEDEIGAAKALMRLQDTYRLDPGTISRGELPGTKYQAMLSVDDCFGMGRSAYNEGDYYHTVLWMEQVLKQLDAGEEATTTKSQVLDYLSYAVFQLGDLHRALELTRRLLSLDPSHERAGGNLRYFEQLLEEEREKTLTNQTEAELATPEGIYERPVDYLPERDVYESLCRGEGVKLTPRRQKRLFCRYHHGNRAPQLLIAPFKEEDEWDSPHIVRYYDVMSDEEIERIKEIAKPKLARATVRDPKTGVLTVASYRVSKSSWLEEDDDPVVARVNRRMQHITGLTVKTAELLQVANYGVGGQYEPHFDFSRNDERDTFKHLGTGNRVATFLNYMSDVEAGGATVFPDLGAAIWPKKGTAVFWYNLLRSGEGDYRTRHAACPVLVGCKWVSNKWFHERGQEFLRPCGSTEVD
Sequence of UniProt O60361 (O60361 whole entry, looked up): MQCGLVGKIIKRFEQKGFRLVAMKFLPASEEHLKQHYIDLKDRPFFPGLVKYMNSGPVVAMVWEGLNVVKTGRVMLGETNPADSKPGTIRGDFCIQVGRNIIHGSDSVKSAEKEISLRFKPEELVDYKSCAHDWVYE
Sequence of UniProt O43847 (O43847 whole entry, looked up): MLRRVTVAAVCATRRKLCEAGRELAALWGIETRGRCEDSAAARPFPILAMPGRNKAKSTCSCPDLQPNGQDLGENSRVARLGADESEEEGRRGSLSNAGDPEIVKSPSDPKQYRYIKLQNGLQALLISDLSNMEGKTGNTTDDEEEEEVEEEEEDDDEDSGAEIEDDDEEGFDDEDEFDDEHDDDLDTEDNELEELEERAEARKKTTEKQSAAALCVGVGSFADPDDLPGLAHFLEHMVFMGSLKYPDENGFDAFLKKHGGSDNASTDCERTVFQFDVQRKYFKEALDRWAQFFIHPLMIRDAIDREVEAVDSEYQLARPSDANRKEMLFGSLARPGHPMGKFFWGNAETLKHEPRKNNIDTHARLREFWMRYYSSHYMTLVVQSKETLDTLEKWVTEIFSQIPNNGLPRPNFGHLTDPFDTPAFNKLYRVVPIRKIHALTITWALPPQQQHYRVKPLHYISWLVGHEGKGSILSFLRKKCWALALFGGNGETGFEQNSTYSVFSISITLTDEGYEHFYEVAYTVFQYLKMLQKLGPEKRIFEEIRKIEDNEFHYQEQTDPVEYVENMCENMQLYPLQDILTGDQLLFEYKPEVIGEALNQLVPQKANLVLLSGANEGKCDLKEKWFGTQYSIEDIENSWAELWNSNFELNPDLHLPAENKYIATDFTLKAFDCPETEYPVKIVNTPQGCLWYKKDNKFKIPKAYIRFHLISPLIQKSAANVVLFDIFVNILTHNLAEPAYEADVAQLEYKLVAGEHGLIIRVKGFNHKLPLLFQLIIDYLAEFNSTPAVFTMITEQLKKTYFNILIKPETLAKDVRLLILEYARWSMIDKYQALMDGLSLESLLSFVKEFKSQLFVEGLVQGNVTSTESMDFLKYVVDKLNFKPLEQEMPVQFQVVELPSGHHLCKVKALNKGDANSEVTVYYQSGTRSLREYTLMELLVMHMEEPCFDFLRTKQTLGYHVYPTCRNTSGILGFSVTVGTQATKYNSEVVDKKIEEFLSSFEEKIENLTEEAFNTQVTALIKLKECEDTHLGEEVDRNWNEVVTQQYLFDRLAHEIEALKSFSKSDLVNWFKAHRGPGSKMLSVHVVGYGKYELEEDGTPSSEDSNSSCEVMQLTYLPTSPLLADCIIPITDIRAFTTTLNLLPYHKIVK
Sequence of UniProt P40261 (P40261 whole entry, looked up): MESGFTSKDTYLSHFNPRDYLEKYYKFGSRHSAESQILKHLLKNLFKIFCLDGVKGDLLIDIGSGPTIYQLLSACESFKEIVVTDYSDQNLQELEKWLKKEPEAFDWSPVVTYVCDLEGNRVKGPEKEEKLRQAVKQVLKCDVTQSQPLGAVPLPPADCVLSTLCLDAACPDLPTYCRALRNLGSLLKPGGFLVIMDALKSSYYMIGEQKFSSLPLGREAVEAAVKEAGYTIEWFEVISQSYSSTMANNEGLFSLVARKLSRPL
Sequence of UniProt Q92692 (Q92692 whole entry, looked up): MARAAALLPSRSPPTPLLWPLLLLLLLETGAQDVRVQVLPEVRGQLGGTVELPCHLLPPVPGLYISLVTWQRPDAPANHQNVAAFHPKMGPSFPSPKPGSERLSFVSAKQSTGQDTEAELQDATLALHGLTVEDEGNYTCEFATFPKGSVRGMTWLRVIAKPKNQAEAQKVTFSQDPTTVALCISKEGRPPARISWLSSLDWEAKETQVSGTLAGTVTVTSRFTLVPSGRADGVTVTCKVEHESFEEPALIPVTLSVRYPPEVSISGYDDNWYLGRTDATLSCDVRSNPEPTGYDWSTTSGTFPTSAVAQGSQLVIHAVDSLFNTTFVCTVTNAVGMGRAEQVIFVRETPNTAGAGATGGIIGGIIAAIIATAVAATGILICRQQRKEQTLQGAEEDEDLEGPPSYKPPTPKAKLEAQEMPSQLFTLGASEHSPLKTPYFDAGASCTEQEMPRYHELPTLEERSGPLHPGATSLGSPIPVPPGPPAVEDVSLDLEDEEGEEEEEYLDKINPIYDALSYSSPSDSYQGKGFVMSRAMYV
Sequence of UniProt Q15746 (Q15746 whole entry, looked up): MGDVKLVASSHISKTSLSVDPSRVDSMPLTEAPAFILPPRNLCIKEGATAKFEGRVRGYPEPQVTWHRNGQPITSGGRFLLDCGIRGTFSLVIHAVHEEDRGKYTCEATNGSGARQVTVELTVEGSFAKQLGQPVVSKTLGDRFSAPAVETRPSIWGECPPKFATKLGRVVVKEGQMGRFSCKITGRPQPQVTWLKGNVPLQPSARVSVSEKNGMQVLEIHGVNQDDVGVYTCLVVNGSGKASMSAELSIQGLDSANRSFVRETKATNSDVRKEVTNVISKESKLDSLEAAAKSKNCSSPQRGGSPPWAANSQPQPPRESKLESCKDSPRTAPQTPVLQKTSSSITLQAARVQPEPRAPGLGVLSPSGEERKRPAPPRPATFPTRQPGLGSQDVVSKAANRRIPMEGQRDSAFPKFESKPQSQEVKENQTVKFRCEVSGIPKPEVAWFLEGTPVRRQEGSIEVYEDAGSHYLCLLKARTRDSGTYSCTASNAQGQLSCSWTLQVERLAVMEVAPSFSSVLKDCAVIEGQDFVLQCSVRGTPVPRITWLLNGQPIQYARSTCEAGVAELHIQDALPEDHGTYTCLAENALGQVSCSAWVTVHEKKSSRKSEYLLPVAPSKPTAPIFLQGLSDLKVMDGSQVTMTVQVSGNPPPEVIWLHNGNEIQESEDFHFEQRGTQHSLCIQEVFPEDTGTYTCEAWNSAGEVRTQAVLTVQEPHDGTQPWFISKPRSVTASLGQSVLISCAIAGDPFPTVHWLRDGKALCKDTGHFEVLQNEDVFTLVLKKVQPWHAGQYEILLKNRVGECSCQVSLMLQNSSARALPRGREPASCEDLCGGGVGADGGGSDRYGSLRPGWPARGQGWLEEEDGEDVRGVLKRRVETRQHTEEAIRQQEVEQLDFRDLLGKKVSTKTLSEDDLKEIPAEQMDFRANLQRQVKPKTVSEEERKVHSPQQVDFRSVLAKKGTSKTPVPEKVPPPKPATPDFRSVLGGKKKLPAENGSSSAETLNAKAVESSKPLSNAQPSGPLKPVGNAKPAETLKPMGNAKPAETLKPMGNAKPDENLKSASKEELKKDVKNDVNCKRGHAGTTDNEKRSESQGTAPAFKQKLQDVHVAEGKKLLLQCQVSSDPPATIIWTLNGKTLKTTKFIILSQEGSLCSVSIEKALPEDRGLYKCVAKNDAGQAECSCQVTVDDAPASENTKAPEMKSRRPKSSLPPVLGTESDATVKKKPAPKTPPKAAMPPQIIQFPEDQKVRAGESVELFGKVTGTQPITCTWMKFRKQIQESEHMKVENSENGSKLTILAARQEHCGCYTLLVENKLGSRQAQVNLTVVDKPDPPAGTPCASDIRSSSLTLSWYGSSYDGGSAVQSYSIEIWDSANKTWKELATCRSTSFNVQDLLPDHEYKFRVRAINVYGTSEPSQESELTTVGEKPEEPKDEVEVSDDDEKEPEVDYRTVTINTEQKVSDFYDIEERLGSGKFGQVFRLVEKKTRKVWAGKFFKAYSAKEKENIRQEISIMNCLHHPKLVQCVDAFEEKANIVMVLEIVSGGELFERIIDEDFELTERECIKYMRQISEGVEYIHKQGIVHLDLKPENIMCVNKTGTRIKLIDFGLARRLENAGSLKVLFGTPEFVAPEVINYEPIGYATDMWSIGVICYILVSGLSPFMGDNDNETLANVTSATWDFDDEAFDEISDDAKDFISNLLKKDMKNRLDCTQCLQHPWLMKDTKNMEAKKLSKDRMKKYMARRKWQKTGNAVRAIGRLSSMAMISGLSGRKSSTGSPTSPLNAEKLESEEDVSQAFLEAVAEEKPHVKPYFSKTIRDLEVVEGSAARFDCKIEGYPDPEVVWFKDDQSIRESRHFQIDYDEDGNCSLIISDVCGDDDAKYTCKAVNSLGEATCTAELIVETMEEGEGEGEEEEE
Sequence of UniProt Q9UH92 (Q9UH92 whole entry, looked up): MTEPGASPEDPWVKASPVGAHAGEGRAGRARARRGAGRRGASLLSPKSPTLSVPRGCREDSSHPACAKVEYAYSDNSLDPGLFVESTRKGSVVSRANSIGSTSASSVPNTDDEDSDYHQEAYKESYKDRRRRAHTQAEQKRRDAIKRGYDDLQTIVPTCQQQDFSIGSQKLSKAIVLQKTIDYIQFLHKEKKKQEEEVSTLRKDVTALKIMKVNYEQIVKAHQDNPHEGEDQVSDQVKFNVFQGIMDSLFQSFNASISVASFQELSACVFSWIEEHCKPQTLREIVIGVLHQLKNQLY
Sequence of UniProt O75438 (O75438 whole entry, looked up): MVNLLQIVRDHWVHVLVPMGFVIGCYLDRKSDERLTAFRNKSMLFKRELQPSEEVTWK
Sequence of UniProt Q9Y605 (Q9Y605 whole entry, looked up): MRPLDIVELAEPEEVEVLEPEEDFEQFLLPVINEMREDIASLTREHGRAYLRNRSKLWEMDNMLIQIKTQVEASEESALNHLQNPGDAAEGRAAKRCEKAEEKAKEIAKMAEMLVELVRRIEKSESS

These targets were tested with Cc1ccc(NC(=O)c2ccc(CN3CC[C@H](N(C)C)C3)c(C(F)(F)F)c2)cc1Nc1nccc(-c2cncnc2)n1 [bafetinib] (assay: log2 fold change, soluble protein after heating vs DMSO (PISA); higher = thermal stabilisation; K562 cells, 10 uM, 30 min; active = over 0.2 and 3.5 SD of the protein, either way, in both replicates (recomputed)).
Procedure, shortened: (§1)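 Thermal stability values are relative to control samples and come from duplicates. They are expressed as log2 fold changes. For measurement, K562 cells (2×10^6 cells/mL) received 10 μM compound for 30 min, and aliquots were heated for 3 min over 48°C-58°C, pooled, and extracted at 4°C in PBS with 0.5% NP-40. Soluble protein, the supernatant after 21,000xg for 90 min, was quantified by TMTpro 16plex LC-MS/MS with equalised channel sums.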
With NMU (UniProt P48645) the log2 fold change was -0.01.
NIPSNAP3B (UniProt Q9BS92) showed a log2 fold change of -0.085.
Target NFYB (UniProt P25208) has a log2 fold change of -0.086.
For MYLK (UniProt Q15746), the log2 fold change was 0.827 (active).
Work on NAP1L1 (UniProt B7Z9C2) yielded a log2 fold change of -0.11.
In the case of NAGPA (UniProt Q9UK23), the log2 fold change was -0.076.
NNMT (UniProt P40261) was tested, and the log2 fold change was -0.038.
Target NKAP (UniProt Q8N5F7) has a log2 fold change of -0.016.
In the case of MMADHC (UniProt Q9H3L0), the log2 fold change was 0.038.
OGFOD2 (UniProt Q6N063) showed a log2 fold change of 0.009.
Work on OVCA2 (UniProt Q8WZ82) yielded a log2 fold change of 0.171.
NUP160 (UniProt Q12769) showed a log2 fold change of -0.127.
For NPM3 (UniProt O75607), the log2 fold change was 0.017.
Work on P4HA2 (UniProt O15460) yielded a log2 fold change of 0.012.
With NA, A0A494C071 the log2 fold change was -1.12 (active).
Work on MOB2 isoform 3 (UniProt Q70IA6) yielded a log2 fold change of 0.005.
In the case of MT-ND2 (UniProt P03891), the log2 fold change was 0.
NRDC isoform 2 (UniProt O43847) showed a log2 fold change of 0.022.
NA, A0A2R8Y3M9 showed a log2 fold change of -0.605.
Target MRFAP1 (UniProt Q9Y605) has a log2 fold change of -0.045.
With NCBP2AS2 (UniProt Q69YL0) the log2 fold change was -0.504 (active).
Target OAT (UniProt P04181) has a log2 fold change of -0.038.
MON1A (UniProt Q86VX9) was tested, and the log2 fold change was -0.011.
For NDFIP1 (UniProt Q9BT67), the log2 fold change was -0.137.
In the case of NME2P1 (UniProt O60361), the log2 fold change was 0.058.
MOB3B (UniProt Q86TA1) gave a log2 fold change of -0.023.
MYO19 (UniProt Q96H55) showed a log2 fold change of 0.007.
MYH16 (UniProt Q9H6N6) was tested, and the log2 fold change was 0.482.
In the case of ORC5 (UniProt O43913), the log2 fold change was 0.01.
With MSL1 (UniProt Q68DK7) the log2 fold change was -0.056.
With NDUFB1 (UniProt O75438) the log2 fold change was -0.116.
For NUMBL (UniProt Q9Y6R0), the log2 fold change was -0.002.
In the case of NELFCD (UniProt Q8IXH7), the log2 fold change was 0.116.
MTFR1L (UniProt Q9H019) was tested, and the log2 fold change was -0.1.
With NUP98 (UniProt P52948) the log2 fold change was -0.008.
With NECTIN2 isoform 2 (UniProt Q92692) the log2 fold change was -0.64.
For MRPS16 (UniProt Q9Y3D3), the log2 fold change was 0.192.
MLX (UniProt Q9UH92) was tested, and the log2 fold change was -0.022.
Target OPHN1 (UniProt O60890) has a log2 fold change of -0.035.

These targets were tested with Cc1cccc(CC(=O)N2CCc3c2ccc(-c2cn(C)c4ncnc(N)c24)c3F)n1 in the same assay as above.
Procedure, shortened: as §1
NMU (UniProt P48645) showed a log2 fold change of 0.152.
With NIPSNAP3B (UniProt Q9BS92) the log2 fold change was -0.054.
Work on NFYB (UniProt P25208) yielded a log2 fold change of -0.006.
Target MYLK (UniProt Q15746) has a log2 fold change of -0.063.
NAP1L1 (UniProt B7Z9C2) gave a log2 fold change of -0.249.
In the case of NAGPA (UniProt Q9UK23), the log2 fold change was -0.142.
NNMT (UniProt P40261) gave a log2 fold change of 0.068.
Work on NKAP (UniProt Q8N5F7) yielded a log2 fold change of -0.081.
MMADHC (UniProt Q9H3L0) showed a log2 fold change of 0.054.
With OGFOD2 (UniProt Q6N063) the log2 fold change was 0.171.
For OVCA2 (UniProt Q8WZ82), the log2 fold change was 0.039.
In the case of NUP160 (UniProt Q12769), the log2 fold change was 0.043.
Target NPM3 (UniProt O75607) has a log2 fold change of -0.027.
Work on P4HA2 (UniProt O15460) yielded a log2 fold change of -0.007.
With NA, A0A494C071 the log2 fold change was -0.057.
Work on MOB2 isoform 3 (UniProt Q70IA6) yielded a log2 fold change of -0.039.
MT-ND2 (UniProt P03891) showed a log2 fold change of -0.173.
For NRDC isoform 2 (UniProt O43847), the log2 fold change was 0.072.
NA, A0A2R8Y3M9 gave a log2 fold change of 0.19.
MRFAP1 (UniProt Q9Y605) showed a log2 fold change of -0.08.
With NCBP2AS2 (UniProt Q69YL0) the log2 fold change was -0.018.
OAT (UniProt P04181) showed a log2 fold change of -0.018.
Work on MON1A (UniProt Q86VX9) yielded a log2 fold change of -0.112.
NDFIP1 (UniProt Q9BT67) gave a log2 fold change of -0.08.
Work on NME2P1 (UniProt O60361) yielded a log2 fold change of 0.059.
MOB3B (UniProt Q86TA1) showed a log2 fold change of 0.034.
MYO19 (UniProt Q96H55) was tested, and the log2 fold change was -0.068.
MYH16 (UniProt Q9H6N6) was tested, and the log2 fold change was 0.303.
Work on ORC5 (UniProt O43913) yielded a log2 fold change of 0.027.
With MSL1 (UniProt Q68DK7) the log2 fold change was 0.172.
Target NDUFB1 (UniProt O75438) has a log2 fold change of 0.028.
With NUMBL (UniProt Q9Y6R0) the log2 fold change was 0.113.
With NELFCD (UniProt Q8IXH7) the log2 fold change was -0.111.
Target MTFR1L (UniProt Q9H019) has a log2 fold change of 0.305.
Target NUP98 (UniProt P52948) has a log2 fold change of 0.018.
NECTIN2 isoform 2 (UniProt Q92692) showed a log2 fold change of 0.145.
In the case of MRPS16 (UniProt Q9Y3D3), the log2 fold change was 0.151.
Work on MLX (UniProt Q9UH92) yielded a log2 fold change of 0.094.
With OPHN1 (UniProt O60890) the log2 fold change was -0.134.
